This is part of a sample that, as a whole, favours compounds with a hit. Of some 79,000 tested, about 15% had one in any assay. Unmarked numbers belong to inactive results. Active and inactive are the calls of the source. Rule as the data show it: active = growth inhibition above about 70%; inactive = the rest.

A short description of the first experiment: NCI Yeast Anticancer Drug Screen. Data for the rad50EPP+ strain (AID 151).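 Also: 0% = growth of vehicle-treated control cultures.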 The following applies: S. cerevisiae rad50 mutant strain, at 3.7 µM, hits give high values. The gist of the method:
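rad50EPP+ yeast treated with test compounds. Readout: growth vs vehicle control.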
As for `CNC(=O)OCc1c(COC(=O)NC)c(C)n(-c2ccc(Cl)c(Cl)c2)c1C`, the growth inhibition was -19%.
Consider `S=c1[nH]nc(Cc2ccccc2)c(=S)[nH]1`, for which the growth inhibition was -10%.
Still for that read-out and setting: with `COc1ccc2nc3cccc([N+](=O)[O-])c3c(NCCCO)c2c1` the figure was 35%; with `Cc1ccc(N(C=O)c2c([N+](=O)[O-])cc([N+](=O)[O-])c3c2=[N+]([O-])CN=3)cc1`, 51%.
Same read-out and setting: in the case of `COc1ccc(C(=O)OCCc2ccccc2)cc1` it was 16%; in that of `NCC(O)CSCc1ccc(Cl)cc1` (stereo unspecified), -4%; in that of `COc1ccc(/C(=N/O)c2ccccc2C2=Nc3ccccc3C(NCc3ccccc3)O2)cc1C` (stereo unspecified), 1%.
`c1cc(Nc2ccc3c(c2)OCO3)c2cc(C3CCCCC3)ccc2n1`: the growth inhibition was -2%.
On the same count and under the same terms, in the case of `COc1cc(NCCCCCNC(C)C)c2ncccc2c1Cl` it was -1%; in that of `CC(=O)O/N=C/c1c2ccccc2cc2ccccc12`, 24%; in that of `CCCCCCC(CCl)c1sc(-c2csc(CCNC(=O)OC(C)(C)C)n2)nc1C(=O)OC` (stereo unspecified), 1%.
On the same count and under the same terms, in the case of `CCOC(=O)C1=C(C)NC(C)=C(C(=O)OCC)C1c1cccc([N+](=O)[O-])c1` it was -78%; in that of `Cc1ccc2c(/C=C/c3ccc(N(C)C)cc3)ccnc2c1C`, -30%.
On the same count and under the same terms, with `O=C1C(Br)=CC(Br)(Br)C=C1Br` the figure was 31%.

The experiment is the same for the next values; noted with them: S. cerevisiae rad50 mutant strain, at 11.0 µM, hits give high values.
As for `CNC(=O)OCc1c(COC(=O)NC)c(C)n(-c2ccc(Cl)c(Cl)c2)c1C`, the growth inhibition was -25%.
As for `S=c1[nH]nc(Cc2ccccc2)c(=S)[nH]1`, the growth inhibition is -11%.
Same read-out and setting: in the case of `COc1ccc2nc3cccc([N+](=O)[O-])c3c(NCCCO)c2c1` it was 75% (active).
As to `Cc1ccc(N(C=O)c2c([N+](=O)[O-])cc([N+](=O)[O-])c3c2=[N+]([O-])CN=3)cc1`, the growth inhibition was 84% (active).
On to `COc1ccc(C(=O)OCCc2ccccc2)cc1`, for which the growth inhibition was 19%.
Turning to `NCC(O)CSCc1ccc(Cl)cc1` (stereo unspecified), the growth inhibition is 1%.
In the case of `COc1ccc(/C(=N/O)c2ccccc2C2=Nc3ccccc3C(NCc3ccccc3)O2)cc1C` (stereo unspecified), the growth inhibition was 15%.
Same read-out and setting: with `c1cc(Nc2ccc3c(c2)OCO3)c2cc(C3CCCCC3)ccc2n1` the figure was -2%; with `COc1cc(NCCCCCNC(C)C)c2ncccc2c1Cl`, 1%.
Same read-out and setting: with `CC(=O)O/N=C/c1c2ccccc2cc2ccccc12` the figure was 44%.
Still for that read-out and setting: in the case of `CCCCCCC(CCl)c1sc(-c2csc(CCNC(=O)OC(C)(C)C)n2)nc1C(=O)OC` (stereo unspecified) it was 2%; in that of `CCOC(=O)C1=C(C)NC(C)=C(C(=O)OCC)C1c1cccc([N+](=O)[O-])c1`, -91%; in that of `Cc1ccc2c(/C=C/c3ccc(N(C)C)cc3)ccnc2c1C`, -15%.
In the case of `O=C1C(Br)=CC(Br)(Br)C=C1Br`, the growth inhibition is 70% (active).

The same experiment, now with this note: S. cerevisiae rad50 mutant strain, at 33.0 µM, hits give high values.
On to `CNC(=O)OCc1c(COC(=O)NC)c(C)n(-c2ccc(Cl)c(Cl)c2)c1C`, for which the growth inhibition was -18%.
In the case of `S=c1[nH]nc(Cc2ccccc2)c(=S)[nH]1`, the growth inhibition is 16%.
Same read-out and setting: with `COc1ccc2nc3cccc([N+](=O)[O-])c3c(NCCCO)c2c1` the figure was 94% (active); with `Cc1ccc(N(C=O)c2c([N+](=O)[O-])cc([N+](=O)[O-])c3c2=[N+]([O-])CN=3)cc1`, 95% (active).
Same read-out and setting: with `COc1ccc(C(=O)OCCc2ccccc2)cc1` the figure was 31%; with `NCC(O)CSCc1ccc(Cl)cc1` (stereo unspecified), -5%; with `COc1ccc(/C(=N/O)c2ccccc2C2=Nc3ccccc3C(NCc3ccccc3)O2)cc1C` (stereo unspecified), 49%.
As to `c1cc(Nc2ccc3c(c2)OCO3)c2cc(C3CCCCC3)ccc2n1`, the growth inhibition was -3%.
Still for that read-out and setting: in the case of `COc1cc(NCCCCCNC(C)C)c2ncccc2c1Cl` it was 9%.
In the case of `CC(=O)O/N=C/c1c2ccccc2cc2ccccc12`, the growth inhibition was 64%.
For the molecule `CCCCCCC(CCl)c1sc(-c2csc(CCNC(=O)OC(C)(C)C)n2)nc1C(=O)OC` (stereo unspecified), the growth inhibition was 4%.
On the same count and under the same terms, in the case of `CCOC(=O)C1=C(C)NC(C)=C(C(=O)OCC)C1c1cccc([N+](=O)[O-])c1` it was -93%; in that of `Cc1ccc2c(/C=C/c3ccc(N(C)C)cc3)ccnc2c1C`, 22%.
Same read-out and setting: in the case of `O=C1C(Br)=CC(Br)(Br)C=C1Br` it was 98% (active).

Still in this experiment, the particulars now being: S. cerevisiae rad50 mutant strain, at 100.0 µM, hits give high values.
Consider `CNC(=O)OCc1c(COC(=O)NC)c(C)n(-c2ccc(Cl)c(Cl)c2)c1C`, for which the growth inhibition was 65%.
Still for that read-out and setting: in the case of `S=c1[nH]nc(Cc2ccccc2)c(=S)[nH]1` it was 48%.
As for `COc1ccc2nc3cccc([N+](=O)[O-])c3c(NCCCO)c2c1`, the growth inhibition was 97% (active).
Turning to `Cc1ccc(N(C=O)c2c([N+](=O)[O-])cc([N+](=O)[O-])c3c2=[N+]([O-])CN=3)cc1`, the growth inhibition was 97% (active).
Same read-out and setting: in the case of `COc1ccc(C(=O)OCCc2ccccc2)cc1` it was 47%; in that of `NCC(O)CSCc1ccc(Cl)cc1` (stereo unspecified), -2%; in that of `COc1ccc(/C(=N/O)c2ccccc2C2=Nc3ccccc3C(NCc3ccccc3)O2)cc1C` (stereo unspecified), 82% (active).
With `c1cc(Nc2ccc3c(c2)OCO3)c2cc(C3CCCCC3)ccc2n1`, the growth inhibition is 23%.
With `COc1cc(NCCCCCNC(C)C)c2ncccc2c1Cl`, the growth inhibition was 13%.
For `CC(=O)O/N=C/c1c2ccccc2cc2ccccc12`, the growth inhibition was 66%.
Still for that read-out and setting: with `CCCCCCC(CCl)c1sc(-c2csc(CCNC(=O)OC(C)(C)C)n2)nc1C(=O)OC` (stereo unspecified) the figure was 19%.
Regarding `CCOC(=O)C1=C(C)NC(C)=C(C(=O)OCC)C1c1cccc([N+](=O)[O-])c1`, the growth inhibition is -103%.
Consider `Cc1ccc2c(/C=C/c3ccc(N(C)C)cc3)ccnc2c1C`, for which the growth inhibition was 41%.
On to `O=C1C(Br)=CC(Br)(Br)C=C1Br`, for which the growth inhibition is 98% (active).

Values taken from PubChem BioAssay (NCI).
